Results on 3 compounds are retold here after PubChem BioAssay (EPA / NIEHS).

The source made the active and inactive calls. How the source made its calls: active means hit-call score of the fitted dose curve at least 0.9, where 1 is the maximum; inactive means score below 0.9.

What all share (conditions): mRNA level, 48 h; actives raise or lower the signal
Read-out in assay [1]: Glutamate-cysteine ligase catalytic (GCLC), GCLC (gene 2729)
In words: LTEA_HepaRG_GCLC: Life Technologies and Expression Analysis (LTEA) Assay for Glutamate-cysteine ligase catalytic (GCLC) using HepaRG (AID 2283498). In outline:
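HepaRG, 48 h exposure, 8-pt half-log series from 100 uM, 0.5% DMSO vehicle; TaqMan qRT-PCR for GCLC mRNA, housekeeping-normalized; bidirectional curve fit vs DMSO baseline.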

Read-out in assay [2]: growth arrest and DNA damage 45 (GADD45G), GADD45G (gene 10912)
The assay can be described thus: LTEA_HepaRG_GADD45G: Life Technologies and Expression Analysis (LTEA) Assay for growth arrest and DNA damage 45 (GADD45G) using HepaRG (AID 2283499). In outline: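 Differentiated human HepaRG cells, 48 h post-plating, exposed 48 h in serum-free induction medium to 8 half-log concentrations (top 100 uM, 0.5% DMSO) in duplicate. GADD45G mRNA measured by Fluidigm TaqMan qRT-PCR, normalized to ACTB, GAPDH, POLR2A; bidirectional fit versus DMSO.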

Read-out in assay [3]: Glutamate-cysteine ligase regulatory (GCLM), GCLM (gene 2730)
The assay can be described thus: LTEA_HepaRG_GCLM: Life Technologies and Expression Analysis (LTEA) Assay for Glutamate-cysteine ligase regulatory (GCLM) using HepaRG (AID 2283500). In outline:
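Endpoint is GCLM transcript level by qRT-PCR, normalized to three housekeeping genes, after 48 h chemical exposure of human HepaRG cells (0.5% DMSO vehicle, top 100 uM, half-log dilutions). Fitting was bidirectional relative to DMSO.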

Read-out in assay [4]: Glutathione S-transferase M3 (GSTM3), GSTM3 (gene 2947)
In words: LTEA_HepaRG_GSTM3: Life Technologies and Expression Analysis (LTEA) Assay for Glutathione S-transferase M3 (GSTM3) using HepaRG (AID 2283501). In outline:
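Differentiated human HepaRG cells were exposed in duplicate for 48 h in serum-free induction medium, 8 points from 100 uM top in half-log steps, 0.5% DMSO. GSTM3 mRNA was measured by TaqMan qRT-PCR, normalized to ACTB, GAPDH and POLR2A; bidirectional fit versus DMSO.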

Read-out in assay [5]: Heat shock 70 kDa protein 1 (HSPA1A), gene 3303
The assay can be described thus: LTEA_HepaRG_HSPA1A: Life Technologies and Expression Analysis (LTEA) Assay for Heat shock 70 kDa protein 1 (HSPA1A) using HepaRG (AID 2283502). In outline:
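Cells were plated and cultured for 48 h, then switched to serum-free induction medium. Chemicals were added at eight half-log concentrations up to 100 uM for 48 h. RNA was then isolated and HSPA1A measured by qRT-PCR with bidirectional curve fitting against DMSO.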

Read-out in assay [6]: Hypoxia-inducible factor 1-alpha (Homo sapiens) (UniProt Q16665)
The assay can be described thus: LTEA_HepaRG_HIF1A: Life Technologies and Expression Analysis (LTEA) Assay for Hypoxia-inducible factor 1 (HIF1A) Trancription factor using HepaRG (AID 2283503). In outline: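 HIF1A transcript level read by qRT-PCR (ACTB, GAPDH, POLR2A normalization) after 48 h chemical exposure of HepaRG cultures. Eight half-log concentrations, top 100 uM, 0.5% DMSO vehicle, duplicates; bidirectional curve fit against DMSO baseline.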

Read-out in a further assay: HGF (gene 3082)
In words: LTEA_HepaRG_HGF: Life Technologies and Expression Analysis (LTEA) Assay for Hepatocyte Growth Facto (HGF) using HepaRG (AID 2283505). In outline:
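Differentiated HepaRG cells in serum-free induction medium exposed 48 h in duplicate, 8 half-log concentrations from 100 uM in 0.5% DMSO. HGF mRNA by qRT-PCR, normalised to ACTB, GAPDH, POLR2A; bidirectional fitting.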

Read-out in assay [7]: Insulin Like Growth Factor 1 (IGF1), IGF1 (gene 3479)
The assay can be described thus: LTEA_HepaRG_IGF1: Life Technologies and Expression Analysis (LTEA) Assay for Insulin Like Growth Factor 1 (IGF1) using HepaRG (AID 2283506). In outline:
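Cells are thawed, plated and cultured 48 h, then exposed in duplicate to chemical (highest 100 uM, half-log steps, 0.5% DMSO) for another 48 h. Total RNA is analysed by Fluidigm qRT-PCR for IGF1 expression relative to vehicle.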

Read-out in assay [8]: Intercellular Adhesion Molecule 1 (ICAM1), ICAM1 (gene 3383)
The assay can be described thus: LTEA_HepaRG_ICAM1: Life Technologies and Expression Analysis (LTEA) Assay for Intercellular Adhesion Molecule 1 (ICAM1) using HepaRG (AID 2283507). In outline: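 Differentiated human HepaRG cells in serum-free induction medium exposed 48 h in duplicate to 8 half-log concentrations (top 100 uM, 0.5% DMSO). ICAM1 mRNA quantified by TaqMan qRT-PCR, normalized to ACTB, GAPDH and POLR2A; bidirectional fitting versus DMSO.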

Read-out in assay [9]: Insulin-like growth factor-binding protein 1 (IGFBP1), IGFBP1 (gene 3484)
The assay can be described thus: LTEA_HepaRG_IGFBP1: Life Technologies and Expression Analysis (LTEA) Assay for Insulin-like growth factor-binding protein 1 (IGFBP1) using HepaRG (AID 2283508). In outline:
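HepaRG cells, plated 48 h then switched to serum-free induction medium, exposed in duplicate for 48 h to 8-point half-log series from 100 uM in 0.5% DMSO. mRNA measured by qRT-PCR, normalized to ACTB/GAPDH/POLR2A; bidirectional fit versus DMSO.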

Read-out in assay [10]: Interleukin 6 (IL6), IL6 (gene 3569)
In words: LTEA_HepaRG_IL6: Life Technologies and Expression Analysis (LTEA) Assay for Interleukin 6 (IL6) using HepaRG (AID 2283509). In outline: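 qRT-PCR read-out of IL6 transcript, normalized to three housekeeping genes, after 48 h chemical exposure of HepaRG cells; 8-point half-log series, top 100 uM, 0.5% DMSO vehicle. Bidirectional curve fitting against DMSO baseline.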

Read-out in assay [11]: Interleukin 6 Receptor (IL6R), IL6R (gene 3570)
The assay can be described thus: LTEA_HepaRG_IL6R: Life Technologies and Expression Analysis (LTEA) Assay for Interleukin 6 Receptor (IL6R) using HepaRG (AID 2283510). In outline: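 Cells were thawed, plated and cultured 48 h, then medium was changed to serum-free induction medium. Chemicals were added in duplicate (100 uM top, half-log steps, 0.5% DMSO) for 48 h. Lysates were analyzed by qRT-PCR for IL6R expression.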

Read-out in assay [12]: Potassium channel subfamily K member 1 (KCNK1), KCNK1 (gene 3775)
In words: LTEA_HepaRG_KCNK1: Life Technologies and Expression Analysis (LTEA) Assay for Potassium channel subfamily K member 1 (KCNK1) using HepaRG (AID 2283511). In outline:
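HepaRG, 48 h exposure, 8-pt half-log series top 100 uM, 0.5% DMSO vehicle, duplicates. Readout: KCNK1 transcript by qRT-PCR (Fluidigm array), housekeeping-normalized; bidirectional curve fit relative to DMSO baseline.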

Read-out in assay [13]: Keratin 19 (KRT19), KRT19 (gene 3880)
The assay can be described thus: LTEA_HepaRG_KRT19: Life Technologies and Expression Analysis (LTEA) Assay for Keratin 19 (KRT19) using HepaRG (AID 2283512). In outline:
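Differentiated HepaRG cells in serum-free induction medium, exposed 48 h in duplicate to 8 half-log concentrations up to 100 uM in 0.5% DMSO. KRT19 mRNA by qRT-PCR, normalized to ACTB, GAPDH, POLR2A; bidirectional fit vs DMSO.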

Read-out in assay [14]: JUN Transcription Factor, JUN (gene 3725)
In words: LTEA_HepaRG_JUN: Life Technologies and Expression Analysis (LTEA) Assay for JUN Transcription Factor using HepaRG (AID 2283513). In outline:
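Read-out is JUN transcript level by TaqMan qRT-PCR, normalized to ACTB, GAPDH and POLR2A, after 48 h chemical treatment of HepaRG cells. Concentration-response spanned eight half-log points up to 100 uM in 0.5% DMSO.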

Read-out in assay [15]: Lipase C (LIPC), LIPC (gene 3990)
In words: LTEA_HepaRG_LIPC: Life Technologies and Expression Analysis (LTEA) Assay for Lipase C (LIPC) using HepaRG (AID 2283514). In outline: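 HepaRG, 48 h exposure, 8-pt half-log series from 100 uM in 0.5% DMSO, duplicates. Readout: LIPC mRNA by Fluidigm qRT-PCR, housekeeping-normalized (ACTB/GAPDH/POLR2A). Gain or loss fitted bidirectionally against DMSO baseline.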

Read-out in assay [16]: Lipoprotein lipase (LPL), LPL (gene 4023)
The assay can be described thus: LTEA_HepaRG_LPL: Life Technologies and Expression Analysis (LTEA) Assay for Lipoprotein lipase (LPL) using HepaRG (AID 2283515). In outline: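 HepaRG, 48 h exposure, 8-pt half-log dilutions from 100 uM, 0.5% DMSO vehicle, duplicates; qRT-PCR (Fluidigm array) of LPL mRNA vs housekeeping genes; bidirectional curve fit relative to DMSO baseline.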

Read-out in assay [17]: MicroRNA 122 (MIR122), gene 406906
The assay can be described thus: LTEA_HepaRG_MIR122: Life Technologies and Expression Analysis (LTEA) Assay for MicroRNA 122 (MIR122) using HepaRG (AID 2283516). Further: the transcript read is the microRNA miR-122. In outline: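 Human liver HepaRG cultures receive test chemicals for 48 h at eight half-log concentrations from 100 uM. Expression is quantified by qRT-PCR with ACTB/GAPDH/POLR2A normalization and fitted bidirectionally against 0.5% DMSO.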

Read-out in assay [18]: matrix metalloproteinase-10 (MMP10), MMP10 (gene 4319)
In words: LTEA_HepaRG_MMP10: Life Technologies and Expression Analysis (LTEA) Assay for matrix metalloproteinase-10 (MMP10) using HepaRG (AID 2283517). In outline:
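Transcript levels come from Fluidigm qRT-PCR normalized to three housekeeping genes, with curves fitted bidirectionally against 0.5% DMSO. Human HepaRG cells were dosed for 48 hours at concentrations up to 100 uM.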

Read-out in assay [19]: 3-Hydroxy-3-Methylglutaryl-CoA Synthase 2 (HMGCS2), HMGCS2 (gene 3158)
The assay can be described thus: LTEA_HepaRG_HMGCS2: Life Technologies and Expression Analysis (LTEA) Assay for 3-Hydroxy-3-Methylglutaryl-CoA Synthase 2 (HMGCS2) using HepaRG (AID 2283504). In outline:
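Human HepaRG cells in serum-free induction medium were exposed in duplicate for 48 h to 8-point half-log series from 100 uM top in 0.5% DMSO. HMGCS2 mRNA measured by TaqMan qRT-PCR, normalised to ACTB, GAPDH, POLR2A; bidirectional fit versus DMSO.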

Hypoxia-inducible factor 1-alpha (Homo sapiens), sequence (Q16665 whole entry, looked up): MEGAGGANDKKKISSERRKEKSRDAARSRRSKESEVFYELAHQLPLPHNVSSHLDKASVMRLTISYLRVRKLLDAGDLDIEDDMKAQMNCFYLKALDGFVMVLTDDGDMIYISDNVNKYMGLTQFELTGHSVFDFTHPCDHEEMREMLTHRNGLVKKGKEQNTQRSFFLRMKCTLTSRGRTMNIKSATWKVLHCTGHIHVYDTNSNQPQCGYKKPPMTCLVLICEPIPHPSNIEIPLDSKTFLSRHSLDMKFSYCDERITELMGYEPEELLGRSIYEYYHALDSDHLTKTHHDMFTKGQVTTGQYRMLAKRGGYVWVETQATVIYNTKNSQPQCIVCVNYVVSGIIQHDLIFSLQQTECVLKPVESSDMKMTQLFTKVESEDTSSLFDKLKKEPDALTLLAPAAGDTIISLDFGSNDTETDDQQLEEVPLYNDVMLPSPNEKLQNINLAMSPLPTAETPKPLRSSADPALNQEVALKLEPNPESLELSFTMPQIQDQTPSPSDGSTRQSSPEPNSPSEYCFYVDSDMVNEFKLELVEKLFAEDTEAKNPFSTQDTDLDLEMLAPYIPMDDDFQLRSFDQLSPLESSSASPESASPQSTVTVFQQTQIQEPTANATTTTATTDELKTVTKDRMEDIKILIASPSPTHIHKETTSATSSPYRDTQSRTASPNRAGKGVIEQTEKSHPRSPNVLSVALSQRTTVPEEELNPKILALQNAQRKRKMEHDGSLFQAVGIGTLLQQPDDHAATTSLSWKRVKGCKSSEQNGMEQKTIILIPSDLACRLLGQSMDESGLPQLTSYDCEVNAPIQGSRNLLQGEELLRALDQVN

On to `Cc1cc(SC2=C(O)C[C@@](CCc3ccc(N)cc3)(C(C)C)OC2=O)c(C(C)(C)C)cc1CO`, for which the compound was classed as inactive in assay [1], in [2], in assay [3], in assay [4], in [5] and in assay [6]. In addition, the compound was called inactive (with HGF (gene 3082); in assay [8]; in assay [9]; in assay [10]; in assay [11]; in assay [12]). The compound was classed as inactive in assay [13], in assay [14], in [15], in [16], in assay [17] and in assay [18]. Besides, in [7], the AC50 is 4.02 µM (active).

Regarding `CCCCC(CC)COP(=O)(OCC(CC)CCCC)OCC(CC)CCCC` (stereo unspecified), the compound was classed as inactive in assay [1], in assay [2], in assay [3], in [4], in assay [5] and in [6]. In addition, the call (with HGF (gene 3082); in [7]; in [8]; in assay [10]; in assay [11]; in assay [12]) was inactive. For the same compound, the outcome in assay [13], in [14], in assay [15], in assay [16], in assay [17] and in assay [18] was inactive.

As for `OCC(O)CO`, the compound was called inactive in assay [1], in assay [2], in assay [3], in [4], in assay [5] and in [6]. The outcome (in assay [19]; with HGF (gene 3082); in assay [7]; in assay [9]; in assay [10]; in assay [11]) was inactive. Further, the outcome in [12], in assay [13], in assay [14], in assay [15], in assay [16] and in assay [17] was inactive. Further, in [18], the compound was called inactive.
